# Source: PubChem BioAssay
# Sampled rows, rich in hits. Any-hit rate of the full collection: about 7.6%.
# TSHR ag: qHTS Assay for Agonists of the Thyroid Stimulating Hormone Receptor; Thyrotropin receptor (Homo sapiens), P16473; HEK293-CNG-TSHR cells (CNG channel as cAMP sensor), membrane potential dye, cAMP; Potency, µM (series often up to 57.1 µM), for the others: top-dose activation, usual class: activators; 0.48% of 73,000 active; AID 926, 2007; active means well fitted activation curve with a large enough effect in the main read-out, with a control signal flat, not every such curve was filed as active; inconclusive means small, poorly fitted or top-dose-only effect, or a change in a side signal; inactive means no such curve, though single readings can be large or run the other way; % of control where 0% means no effect;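 further: the control signal comes from parental cells without the receptor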
#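 HEK 293 cells stably expressing TSHR and a modified CNG channel, with CNG-only parental cells as counterscreen, were preloaded 60 min at room temperature with membrane potential dye containing 100 uM RO 20-1724. Compound exposure was 30 min, and depolarization was read as fluorescence at 590 nm.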
# Tau fil binding: qHTS Assay for Tau Filament Binding; 2% of 71,000 active; AID 596, 2007; Potency, µM (doses to about 57.1 µM), for the others: at the highest dose activity change, negative = inhibition; recombinant tau filaments, thioflavin S fluorescence, 15 h; filaments grown with octadecylsulfate alongside compound;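 further: on the % scale 0 is the no-effect control and ±100 the full control effect; actives lower thioflavin S fluorescence by blocking filaments or displacing dye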
# Target sequence (P10636 whole entry, looked up): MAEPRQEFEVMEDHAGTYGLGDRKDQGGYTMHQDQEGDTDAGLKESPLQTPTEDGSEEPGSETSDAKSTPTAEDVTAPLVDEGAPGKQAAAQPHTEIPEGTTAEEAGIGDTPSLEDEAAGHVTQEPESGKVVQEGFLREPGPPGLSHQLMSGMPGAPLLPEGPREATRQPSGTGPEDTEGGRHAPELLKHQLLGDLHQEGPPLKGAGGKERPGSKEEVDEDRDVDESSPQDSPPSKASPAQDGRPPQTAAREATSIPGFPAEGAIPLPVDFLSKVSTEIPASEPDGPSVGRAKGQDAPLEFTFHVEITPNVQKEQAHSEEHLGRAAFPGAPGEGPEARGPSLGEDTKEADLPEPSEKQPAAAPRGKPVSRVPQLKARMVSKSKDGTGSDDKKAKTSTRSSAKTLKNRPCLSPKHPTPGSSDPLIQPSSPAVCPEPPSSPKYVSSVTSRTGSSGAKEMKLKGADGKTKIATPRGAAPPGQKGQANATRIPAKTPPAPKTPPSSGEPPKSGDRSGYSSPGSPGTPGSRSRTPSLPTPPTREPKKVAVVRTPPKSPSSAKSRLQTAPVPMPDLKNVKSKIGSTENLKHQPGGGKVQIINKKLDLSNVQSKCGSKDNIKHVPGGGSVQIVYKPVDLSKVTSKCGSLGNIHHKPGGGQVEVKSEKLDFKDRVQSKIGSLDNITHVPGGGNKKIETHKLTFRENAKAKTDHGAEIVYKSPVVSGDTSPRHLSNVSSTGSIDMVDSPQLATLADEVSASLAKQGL
#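 Thioflavine S fluorescence (ex 450, em 510 nm) reports filaments formed from 1 uM human tau plus 30 uM ODS over 15 h at 37 C (10 mM HEPES pH 7.4, 100 mM NaCl, 5 mM DTT); compounds displacing dye or blocking filaments lower signal.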
# HEK293 cAMP ctrl: qHTS Assay for Agonists of the Thyroid Stimulating Hormone Receptor: Activators of Intracellular cAMP Concentrations in Parental HEK 293 | parental HEK293 CNG cAMP sensor, membrane potential fluorescence | Potency, µM (top dose mostly 57.1 µM), for the others: at the highest dose activation, most hits filed as activators | 2.5% of 73,000 active | AID 938, 2007; further: % of control where 0% means no effect; nearly all actives have a fitted effect of over 55% in size
#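 Counterscreen for endogenous-receptor signalling: CNG-channel HEK 293 cells report cAMP rise by membrane depolarization. After 60 min dye equilibration with 100 uM RO 20-1724, compounds incubated 30 min before bottom-read fluorescence at 590 nm.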
# CRE-bla Fsk: Cell signaling CRE-BLA (Fsk stim); 2.5% of 71,000 active; CHO CRE-bla reporter (cAMP response element driving beta-lactamase), forskolin EC10, beta-lactamase ratio; Potency, µM (titrated, usually from 38.2 µM), inactives show at the top dose activity change, negative = inhibition, usual class: activators; active means well fitted activation curve with a large enough effect in the signal ratio, with a control signal flat, not every such curve was filed as active; inconclusive means small, poorly fitted or top-dose-only effect, or effect the other way, or a change in a side signal; the % refers to the signal ratio; further: % of control where 0% means no effect
#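 CRE-bla CHO reporter cells treated with compound titration plus EC10 NKH 477 (water-soluble forskolin), incubated 3 h at 37 °C; CCF4 loading 2 h at room temperature, 460/530 nm emission ratio read, AC50 values derived for positive or negative modulators.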
# ERK AVP block: qHTS Assay for Inhibitors of the ERK Signaling Pathway using a Homogeneous Screening Assay | 0.99% of 72,000 active | HEK293-V1b, vasopressin-stimulated pERK AlphaScreen | Potency, µM (titrated, usually from 57.5 µM), for the others: at the highest dose activity, negative = inhibition, most hits filed as inhibitors | AID 995, 2007; further: on the % scale 0 is the no-effect control and ±100 the full control effect; nearly all actives have a fitted effect of over 55% in size
#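 qHTS, compounds titrated on V1b-expressing HEK293 cells. Preincubation 30 min at 37C, vasopressin 25 nM for 5 min, lysis 10 min, bead incubation 5 hr at room temperature.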
# * hit, by the source's call; i = inactive; u = inconclusive; x = no result given; [ ] = remark or other dose. Unless noted, the call rests on the fitted dose curve; in most records, active means well fitted curve in the direction sought with a large enough effect; inconclusive means small, poorly fitted or top-dose-only effect, or another doubt; inactive means no such curve, though single readings can be large; an effect the other way counts as inactive or inconclusive. Potency means the concentration at half of the fitted maximal effect.
SMILES,TSHR ag,Tau fil binding,HEK293 cAMP ctrl,CRE-bla Fsk,ERK AVP block
O=S(=O)(Nc1cccnc1)c1ccc(C2CCCCC2)cc1,u,-3%,25µM*,u,-26%
CC1CCN(C(c2ccccc2)c2nnnn2C(C)(C)C)CC1 (stereo not given),u,-7%,20µM*,3%,-21%
COc1cc(-c2nc(S(=O)(=O)c3ccc(Cl)cc3)c(N3CCOCC3)o2)cc(OC)c1OC,2%,109%,-5%,u,-29%
O=C(O)CCc1ccc(-c2ccc(Br)cc2)o1,u,-2%,4µM*,u,-8%
CCSC1=N/C(=C\c2ccc(C(=O)O)cc2)C(=O)S1,-5%,13%,2%,6%,2%
O=S(=O)(Nc1ccc(N2CCOCC2)cc1)c1cccs1,-18%,16µM*,-1%,-6%,-10%
O=C(Nc1cccc(F)c1)N1CCCC2(CCNCC2)C1,3%,8%,9%,-6%,-9%
CCOc1ccc(-c2nnc(NC(=O)c3ccc(OCC(C)C)c(OC)c3)o2)cc1,u,12%,25µM*,3%,12%
Cc1nn(C)cc1CN(C)C(=O)c1cc2nc(-c3ccco3)cc(C(F)(F)F)n2n1,9%,-8%,2%,13µM*,-14%
CCOC(=O)c1ccc(NC(=O)CSc2nc3c(c(=O)n2C)SC(C)C3)cc1 (stereo not given),u,-19%,20µM*,5%,x
CCN1C(C)=C(C(=O)OC)C(c2ccccc2)N2C(=O)[C@](O)(C(=O)OC)CC(C(C)=O)=C12 (stereo not given in full),-5%[11.4 µM],x,-1%[11.4 µM],x,17%[11.5 µM]
CCC(c1nnnn1Cc1ccc2c(c1)OCO2)N1CCN(c2ccc(F)cc2)CC1 (stereo not given),u,9%,16µM*,4%,6%
CCC(C)NC(=O)c1c(N)n(/N=C/c2ccccn2)c2nc3ccccc3nc12 (stereo not given),11%,-4%,19%,2.5µM*,-19%
COCc1cc(CN2CCCC2)c(O)c2ncccc12,-3%,-16%,0%,2%,-21%
Cc1nc2nc(Cc3ccccc3)nn2c(C)c1Cl,20%,15%,12%,10µM*,-8%
CCC1OCCC=CC1C (stereo not given),-2%[11.4 µM],x,1%[11.4 µM],x,-11%[11.5 µM]
O=C(NCCc1ccccc1)C1CCN(S(=O)(=O)N2CCCC2)CC1,u,-7%,25µM*,-10%,0%
O=C(Cn1cnc2sc(-c3ccccc3)cc2c1=O)N1CCOCC1,-2%,3%,0%,u,3%
OC[C@@H]1CCC[C@H](n2cnc3c(=S)nc[nH]c32)O1,4%[11.4 µM],0%[11.4 µM],5%[11.4 µM],16%[7.6 µM],-7%[11.5 µM]
Clc1ccc(OCc2nn3c(-c4ccco4)nnc3s2)c(Cl)c1,u,10%,32µM*,u,-13%
Cc1cc(C)nc(-n2nc(C)c(Sc3ccc(F)cc3)c2N)n1,4%,75%,7%,2µM*,18%
COCCOC(=O)C(C#N)c1nc2ccccc2nc1N1CCN(Cc2ccccc2)CC1 (stereo not given),u,u,-52%,27%,-28%
COc1ccc2nc(NC(=O)c3cnccn3)sc2c1,-7%,5µM*,-5%,0%,-12%
O=Cc1ccc(OC2C=CC(c3ccccc3)OC2CO)cc1 (stereo not given),4%[11.4 µM],x,-1%[11.4 µM],x,3%[11.5 µM]
CCOC(=O)C1=C(C)Nc2nc(C)nn2C1c1ccc(OC)c(OC)c1 (stereo not given),u,3%,1.6µM*,u,0%
SMILES,TSHR ag,Tau fil binding,HEK293 cAMP ctrl,CRE-bla Fsk,ERK AVP block
C[C@H]1CC[C@H]2C(=O)N3[C@H](c4ccc(Br)cc4)[C@@H](C)CC[C@H]3C(=O)N2[C@@H]1c1ccc(Br)cc1,u,x,u,x,5%[11.5 µM]
CC(C)CO/N=C1/C[C@@H](O)[C@@H](O)[C@@H]2[C@@H]3C(=O)N(C4CCCCC4)C(=O)[C@H]3CC[C@H]12,-1%[11.4 µM],x,12%[11.4 µM],x,14%[11.5 µM]
Cc1nc(NCc2ccccc2)c2nc(-c3ccccc3)n(CCCN3CCOCC3)c2n1,u,32%,u,u,u
c1ccc(CC2=NCCN2)cc1,u,8%[25.6 µM],u,6%[17.1 µM],14%
Cc1occc1C(=O)Nc1nccs1,6%,4%,2%,u,-25%
CO/N=C1/c2cc(OC)ccc2O[C@@H](c2cccc(OC)c2)[C@H]1O,-3%[11.4 µM],x,-3%[11.4 µM],x,8%[11.5 µM]
CCOC(=O)c1nn(-c2ccccc2)c(C#N)c1NC(=O)c1nn(CC)cc1Br,9%,59%,12%,1.6µM*,-11%
c1cncc(CNc2ncncc2-c2ccc3c(c2)OCO3)c1,u,5%,u,1%,-23%
CCN(c1cccc(C)c1)S(=O)(=O)c1ccc(O)c(C(=O)O)c1,3%,x,-2%,x,x
CC1(C)Cc2c(sc3c2c(=N)n(Cc2ccco2)c(=O)n3Cc2ccc(F)cc2)CO1,u,5%,u,4µM*,-17%
CCCCN1C(=O)/C(=C2\SC(N3CCCCC3)=NC2=O)c2ccccc21,-10%,62%,-13%,10µM*,25µM*
Clc1ccccc1CNCC1CCC(CNCc2ccccc2Cl)CC1 (stereo not given),-3%,-61%,2%,-23%,-20%
Cc1ccc(-c2nc3ncccn3c2NC2CCCC2)o1,u,13µM*,u,u,-23%
CC(=O)CSc1ncnc2c1oc1ccccc12,1%,6%,2%,4µM*,-16%
COC(=O)C1=C(C)NC(C)=C(C(=O)OCCN(C)Cc2ccccc2)[C@@H]1c1cccc([N+](=O)[O-])c1,-37%,32µM*,-8%,-15%,6%
CC1(C)S[C@H]2[C@@H](NC(=O)C(N)c3ccccc3)C(=O)N2[C@H]1C(=O)O (stereo not given in full),x,x,x,x,5%
NC(=O)c1ccc(-c2ccc(Br)cc2)o1,5%,-14%,-2%,u,-22%
COc1ccc(OC)c(CCNC(=O)Cn2sc3nc(C)cc(C)c3c2=O)c1,2%,-15%,-5%,u,16µM*
COc1ccc(Cl)cc1-c1nc(-c2ccc(NC(=O)c3ccncc3)cc2)no1,18%,117%,4%,21%,-21%
CSc1ccccc1NC(=O)c1c(C)noc1C,21%,47%,29%,13µM*,52%
